Compound activity: PubChem BioAssay, National Center for Advancing Translational Sciences (NCATS)
The sample as a whole holds a higher share of hits than the screen did.
KDM5B inhibitor – blocks human KDM5B histone demethylase activity | Q9UGL1 | KDM5B demethylase, FDH-coupled NADH fluorescence (FDH is formaldehyde dehydrogenase) | Potency, µM (highest dose often 57.7 µM), usual class: inhibitors | 2.6% of 220,000 active | AID 1347165; active means well fitted inhibition curve with a large enough effect; further: 0% is about no effect; nearly all actives have a fitted effect of over 70% in size
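Here, H3K4me3 peptide (12.5 µM in substrate mix) is demethylated by KDM5BΔAP, 200 nM final, after 10 min compound exposure. Formaldehyde product is coupled through FDH (0.25 U/mL in mix) to NADH fluorescence; 30-min ΔRFU feeds dose-response curves.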
An asterisk follows results filed as active; i = inactive. Potency means the concentration at half of the fitted maximal effect.

SMILES	KDM5B inhibitor
COCCn1ncc(N2CCCC(CC(=O)N3CCN(c4ccccn4)CC3)C2)cc1=O (stereo unspecified)	i
c1ccc(-c2cnc([C@@H]3COCCN3Cc3cnc[nH]3)[nH]2)cc1	i
CC(C)CC(=O)Nc1ccccc1	i
CCc1cccc2c(C(CC(=O)N3CCCC3)c3ccc(Cl)c(Cl)c3)c[nH]c12 (stereo unspecified)	i
COc1ccc(C2(C(=O)N3CCN(c4ccccn4)CC3)CCOCC2)cc1	79µM*
CCn1cc2c3c(cccc31)CN(C(=O)c1ccc(OC)c(F)c1)CC2	32µM*
Cc1nc(NCC(C)C)sc1C(=O)NCc1ccncc1	i
O=C(NC1CCN(c2cc(-c3cccs3)[nH]n2)CC1)c1ccc(F)c(F)c1	i
COc1ccc(C(=O)/C=C/c2cccc(F)c2)cc1CSCC(=O)O	i
O=C1CCCCN1CCNc1ccc(-c2nc(-c3ccccc3F)no2)cn1	32µM*
COc1ccc(C(=O)N[C@@H]2CN(Cc3ccccn3)C[C@H]2CN(C)C)cc1F	i
CC1(COc2ccccc2)COc2ccc(C(=O)NCc3cccc(F)c3)cc2N1 (stereo unspecified)	32µM*
CCc1noc(-c2ccn3c(CNC(=O)C4CCCCC4)nnc3c2)n1	28µM*
COCCNC(=O)c1ccc2c(c1)N(C)C(CC(=O)NC(C)C)CO2 (stereo unspecified)	20µM*
O=C(CC1CCCCC1)NCc1nnc2c(-c3nc(C4CC4)no3)cccn12	16µM*
O=C1c2c(nc(COc3ccccc3)n2Cc2ccccc2)NCCN1CC1CC1	i
COCCN1C(=O)c2ccccc2C(C(=O)NCCc2ccccc2)C12CCCCC2 (stereo unspecified)	i
COc1ccc(-c2nc(C3CC3)nc3c2CN([S+](=O)([O-])c2ccccc2)CC3)cc1	i
CCc1ccc(NC(=O)Cn2ccn(-c3ccc(OC)c(OC)c3)c(=O)c2=O)cc1	i
COc1ccc(N2C(=O)CCS2(=O)=O)cc1S(=O)(=O)N1CCCCC1	i
O=C(COc1ccc(-n2cnnn2)cc1)N1CCCC2(CCOC2)C1 (stereo unspecified)	i
O=C(NC1CCCC1)C1CCCN(C(=O)c2ccc3cc[nH]c3c2)C1 (stereo unspecified)	i
COc1ccc(CN2CCC3(CC2)CC(=O)c2ccccc2O3)cc1	35µM*
Cc1nc(-c2ccc(C(C)N3CCCCC3)cc2)c(C#N)cc1C(=O)O (stereo unspecified)	i
Cn1c(C(=O)N2CCN(C(=O)C(C)(C)C)CC2)cc2ccccc21	i
SMILES	KDM5B inhibitor
CC(C)CCC(CCNC(C)c1cccs1)C1CCOC(C)(C)C1 (stereo unspecified)	i
COc1ccc2cc(CN3CCCC(C#N)C3)c(-c3cccs3)nc2c1 (stereo unspecified)	32µM*
O=C(NC1CCCCC1)N1Cc2[nH]cnc2C[C@H]1c1nc(-c2ccccc2)no1	i
Cc1cccc(-c2noc([C@@H]3Cc4nc[nH]c4CN3C(=O)NC(C)C)n2)c1	8.9µM*
COc1cc(OC)c(CNC(=O)c2c(C)noc2-c2cccs2)c(OC)c1	i
CN(C)C[C@@H]1CN(Cc2ccccn2)C[C@H]1NC(=O)c1c[nH]c2ccccc12	i
O=S(=O)(c1ccc(C(F)(F)F)cc1)N1CCCN(c2ccc(C(F)(F)F)cn2)CC1	i
COc1ccc(-c2nnc(SCC(=O)Nc3cc(OC)cc(OC)c3)[nH]c2=O)cc1	i
CN1CCOC[C@H]2CCN(C(=O)c3ccco3)C[C@H]21	i
CCNCc1ccc(-c2ccccc2F)o1	i
O=C(Cn1ccn2nc(-c3ccccc3)c(CO)c2c1=O)NCc1ccc(F)cc1F	i
O=C(c1cc(-c2ccc(O)cc2)n[nH]1)N1CCCC(CCc2ccc(F)cc2)C1 (stereo unspecified)	i
CN(C)c1ccc(CN2CCc3nc(C4CC4)nc(-c4ccc(O)cc4)c3CC2)cc1	i
Cc1cc(C)c(CNC(=O)c2nc(-c3ccc(CO)cc3)cc3c2ccn3C)c(=O)[nH]1	35µM*
COc1ccccc1NC(=O)c1cc(=O)c2ccc(C)cc2o1	i
Cc1nc2ccccc2nc1SCC(=O)NC(C)c1cccc2ccccc12 (stereo unspecified)	i
Cc1c(-c2ccc(F)cc2)[nH]c2ccc(CNC(=O)[C@@H]3CCCO3)cc12	28µM*
Cc1ccc(Cl)cc1N1CCN(C(=O)CCS(=O)(=O)c2cccc3nsnc23)CC1	i
CC(C)C[C@@H](C(=O)NC1CCN(Cc2ccccc2)CC1)N1Cc2ccccc2C1=O	i
C#CCNC(=O)C[C@@H]1c2nc(NC(=O)c3ccc(C(C)(C)C)cc3)sc2C[C@@H]2[C@](C)(CO)[C@H](O)CC[C@]21C	32µM*
COc1ccc(OCCNC(=O)c2ccc3[nH]c(C)c(C)c3c2)cc1	i
Cc1noc(C)c1-c1cc2c(c(-c3cccc(CO)c3)c1)C(=O)N(C)C2=O	i
O=C(CN(c1ccccc1)S(=O)(=O)c1ccccc1)NCC1CCCO1 (stereo unspecified)	i
COc1ccc(C(=O)NC2CCN(c3cnn(C)c(=O)c3)CC2)cc1	i
COc1ccc(Nc2cnc3ccc(-c4ccccc4)nn23)cn1	i
SMILES	KDM5B inhibitor
COc1ccc(NC(=O)NC[C@@H]2C=C(C)[C@H](CC(=O)NCCN(C)C)C[C@H]2C(C)C)cc1	i
CCCCN(C)S(=O)(=O)NC1CCCN(c2ncccn2)C1 (stereo unspecified)	i
Cc1cc(OCC(=O)N(Cc2sccc2C)CC2CCCO2)ccc1Cl (stereo unspecified)	i
CSCCC(=O)N1CCCC(CCc2ccccc2F)C1 (stereo unspecified)	i
Cc1ccc2[nH]c(C)c(CCN(Cc3cccs3)C(=S)NC(C)(C)C)c2c1	i
NC(=O)c1cccc(-c2cc(-c3ccncc3)c3cncn3c2)c1	i
CCc1ccc(CCC(=O)N2CCC(C(=O)Nc3cc(C)ccn3)CC2)cc1	i
CCOC(=O)C1=C(C)Nc2nc(SCc3cccc(C)c3)nn2C1c1cccs1 (stereo unspecified)	i
O=C(C[C@@H]1O[C@H](CNS(=O)(=O)c2ccccc2)[C@@H](O)[C@H]1O)N1CCN(c2ccccc2)CC1	i
N#Cc1ccc(C(=O)NCC(=O)N2CCCCCCNC(=O)CC2c2ccccc2)cc1 (stereo unspecified)	i
Cc1ccc(-n2nc(C)c([C@H]3C=C[C@@H](OC(=O)Nc4cccc(C(F)(F)F)c4)C3)c2C)cc1Cl	i
O=C(CCCc1nc2ccccc2o1)NCc1ccccc1Cl	i
CCOc1ccc(S(=O)(=O)N(CC(=O)N2CCC(C(N)=O)CC2)c2ccccc2)cc1	i
O=C(c1cc2ccccc2[nH]1)N(Cc1cccs1)C1CC1	i
Cc1nn2c(c1-c1ccccc1[S+](C)(=O)[O-])N(CCC(C)C)CCC2	22µM*
CN(C)c1ccc(NC(=S)N[C@H]2CO[C@H]3[C@@H]2OC[C@H]3OC(=O)Nc2cccc3ccccc23)cc1	i
S=C(NCCc1ccccc1)N/N=C/c1cccc(Br)c1	i
O=C(/C=C/c1cccc([N+](=O)[O-])c1)N1CCN(c2ccccn2)CC1	i
COc1ccc(NC(=O)CCc2nnc3ccc(NCc4ccccc4Cl)nn23)cc1	i
c1ccc(CN2CCNc3cc(-c4ccncc4)ncc3C2)cc1	i
CCOC(=O)N1CCC(N[C@@H]2CC[C@@H]2NC(=O)c2cnc3cccnn23)CC1	32µM*
COc1ccc(CCNC(=O)c2cc3n(n2)CC(c2ccc4c(c2)OCO4)OC3)cc1OC (stereo unspecified)	28µM*
CCc1cccc(OCCOC(=O)c2cc(C)nc3ccccc23)c1	i
COCCNC(=O)c1cc(C2CC2)nc2c1c(C1CCCN1)nn2-c1ccccc1 (stereo unspecified)	i
CCOC(=O)c1c(C)c(C(=O)Nc2cccc(Cl)c2C)c(C)n1C	i
Fc1ccc(Cc2nc3nccc(-c4cccs4)n3n2)cc1	28µM*
